Unmarked numbers belong to inactive results.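 Rule for the calls: active = AUC reduced over 20% with Padj below 0.05 in at least 2 of 3 replicates; inactive = otherwise.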
Tested on: Roseburia intestinalis
Assay: growth AUC relative to DMSO control (median of replicates) (fraction); higher = more growth (less inhibition), active = hit call of the paper
Conditions: 20 µM; 24 h
Procedure, shortened: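 OD600 was recorded every hour for 24 h in anaerobic monocultures of gut bacteria kept at 37 °C in mGAM, seeded at OD600 0.05 and given 20 µM compound in 1% DMSO. The area under each growth curve was scaled to the plate median of solvent-only wells, or to row and column medians for the industrial chemical plate. Before this step, the minimum OD was set to 0. Reported values are medians of three biological replicates run on separate days.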

Row | SMILES | growth AUC
1 | C=C1C[C@]23C[C@@]1(O)CC[C@H]2[C@@]12C=C[C@H](O)[C@@](C)(C(=O)O1)[C@H]2[C@@H]3C(=O)O | 0.881
2 | S=C([S-])NCCNC(=S)[S-].[Mn+2] | 0.96
3 | O=C(O)COc1cccc(Cl)c1Cl | 1.15
4 | C#CC(C)N(C)C(=O)Nc1ccc(Cl)cc1 (configuration not stated) | 0.992
5 | COc1cc(OC)c(Cl)cc1N | 1.06
6 | Cc1ccc(C)c(O)c1 | 0.996
7 | CCOC(=O)C(C)Oc1ccc(Oc2cnc3cc(Cl)ccc3n2)cc1 (configuration not stated) | 1.02
8 | CN(C)C(=O)Nc1cc(C(C)(C)C)on1 | 1.03
9 | CCC(C)c1cc([N+](=O)[O-])cc([N+](=O)[O-])c1OC(=O)OC(C)C (configuration not stated) | 0.692 (active)
10 | c1ccc(CNc2ncnc3nc[nH]c23)cc1 | 0.962
11 | CC(C)OC(=O)N[C@H](C(=O)N[C@H](C)c1nc2ccc(F)cc2s1)C(C)C | 0.975
12 | CCOC(=O)C1CC(=O)C(=C(O)C2CC2)C(=O)C1 (configuration not stated) | 1
13 | CCCCOC(=O)C(C)Oc1ccc(Oc2ccc(C(F)(F)F)cn2)cc1 (configuration not stated) | 0.932
14 | Cc1cc(N(C)C)nc(Cl)n1 | 1.01
15 | CC(C)c1cccc2c(=O)c3ccccc3sc12 | 1.02
16 | Clc1ccc(C(c2ccccc2Cl)C(Cl)Cl)cc1 (configuration not stated) | 0.911
17 | O=C(O)COc1ccc(Cl)cc1CO | 0.945
